In all, about 410,000 compounds went through this assay and about 490 (0.12%) were called active. Another 1% or so got no clear call; they are omitted. Calls follow the shape of the dose curve; as a rule, active = well fitted inhibition curve with a large enough effect; inconclusive = small, poorly fitted or top-dose-only effect; inactive = flat fitted curve, though single readings scatter. Shown is part of a subset that was picked to be rich in actives.
What follows are molecules tested against pyruvate kinase (Trypanosoma brucei) (UniProt Q57TT1) (assay: qHTS of Trypanosoma Brucei Inhibitors). Conditions: TbPYK enzyme, Kinase-Glo Plus ATP luminescence, 45 min; series mostly up to 76.8 µM; activity, negative = inhibition: at the top concentration.
Description: Members of the Trypanosomatidae family of parasitic protozoans cause a spectrum of diseases throughout the tropical and subtropical world. Sleeping sickness, caused by two subspecies of Trypanosoma brucei, is endemic to areas of sub-Saharan Africa, while Chagas' disease, a manifestation of Trypanosoma cruzi infection, is prevalent throughout Central and South America. In addition, many species of Leishmania are responsible for a range of cutaneous and visceral diseases, causing ulcers, destructive lesions and kalaazar, a lethal infection of the viscera. These diseases cause severe public health and economic burdens on populations that are often already caught in a tragic cycle of poverty, poor nutrition and disease. Collectively, parasites of the trypanosomatid family infect 30 million people worldwide (~500 million live in endemic areas), and account for ~130K deaths annually. Existing treatments have developed little in the past 50 years, and suffer from toxicity, poor efficacy and resistance; the goal of this project is to develop lead drugs that will be suitable for entry into pre-clinical trials.
Glycolysis in axenically cultured T. cruzi, representing the intracellular pathogenic stage, is also essential for these parasites. {Engel, 1987} This project aims to discover and optimize selective inhibitors of the glycolytic enzyme pyruvate kinase (PYK) from Trypanosoma brucei, the parasite that causes sleeping sickness. […] Trypanosomatid PYKs show significant differences from their human counterparts including only 47-50% sequence identity and different allosteric and activation properties.{Callens, 1992} To this end, a qHTS was done against the MLSMR to discover inhibitors.
NIH Molecular Libraries Probe Production Network [MLPCN]
NIH Chemical Genomics Center [NCGC]
PI Name: Malcolm Walkinshaw, University of Edinburgh
2 uL of TbPYK/substrate buffer (columns 1-3, 5-48) are dispensed into Greiner white solid bottom 1536-well assay plates; column 4 receives only TEA buffer as 0x TbPYK controls. Compounds are then transferred via Kalypsys pin tool equipped with 1536-pin array (10 nL slotted pins, V&P Scientific, San Diego, CA). Following addition of compound, 2 uL of ADP (130 uM final concentration, all columns) is added to initiate the reaction. The plates are then incubated at room temperature for 45 minutes. Kinase-Glo Plus reagent is added (3 uL) and plates incubated for 10 minutes, before being transferred to a ViewLux high-throughput CCD imager (PerkinElmer) wherein single end-point measurements of luminescence are acquired using a clear filter. All reagents are diluted in an assay buffer consisting of 50 mM TEA (pH 7.2), 100 mM KCl, 10 mM MgCl2, 0.05% BSA and 0.01% Tween-20.
All screening operations will be performed on a fully integrated robotic system (Kalypsys, San Diego, CA) containing one RX-130 and two RX-90 anthropomorphic robotic arms (Staeubli, Duncan, SC). Library plates will be screened starting from the lowest and proceeding to the highest concentration. Vehicle-only plates, with DMSO being pin-transferred to columns 5-48, will be inserted uniformly at the beginning and the end of each library in order to monitor and record any shifts in the background, which can be affected by reagent dispensers or loss in enzyme activity over time. Screening data will be corrected, normalized, and concentration-effect relationships will be derived by using publicly-available curve fitting algorithms developed in-house (http://ncgc.nih.gov/pub/openhts).
% is scaled to controls: 0 for no effect and ±100 for the full control effect; potency is read from the fitted curve at half-maximal effect.
Also: nearly all actives have a fitted effect of over 50% in size.

SMILES	activity, negative = inhibition	Potency
O=C(c1cc(C(F)(F)F)cc(C(F)(F)F)c1)N1CCC2(CCCN(Cc3ccncc3)C2)CC1	5.95% (inactive)	–
Cc1nnc(C(=O)NC(C)(C)c2nc(C(=O)NCc3ccc(F)cc3)c(O)c(=O)n2C)o1	-4.15% (inactive)	–
Cc1c(O)cc2c(c1C)O[C@](C)(CCC[C@H](C)CCC[C@H](C)CCCC(C)C)CC2	–	inactive
CCCCCCCCCCCCCCCCO	-2.03% (inactive)	–
COC(=O)N1CCC2(CCCN(Cc3ccccc3OC)C2)CC1	-2.64% (inactive)	–
COc1ccc(-c2oc3cc(OC)ccc3c2C(=O)c2ccc(C#N)cc2)cc1	2% (inactive)	–
CCOc1ccc(N(Cc2ccccc2)C(=O)c2nc(S(C)(=O)=O)ncc2Cl)cc1	-5.03% (inactive)	–
CCCC(=O)O[C@]1(C(=O)COC(=O)CC)CC[C@@H]2[C@@H]3CCC4=CC(=O)CC[C@]4(C)[C@H]3[C@@H](O)C[C@@]21C	0% (inactive)	–
O=c1c2ccccc2nc(-c2ccccc2)n1-c1ccccn1	3.13% (inactive)	–
COc1ccccc1CN1CC2(CCN(S(=O)(=O)c3ccccc3)CC2)C1	0.687% (inactive)	–
O=C(Nc1cccc(F)c1)N1CCC2(CC1)CCN(S(=O)(=O)c1ccccc1)CC2	-4.6% (inactive)	–
C/C=C1\C2C=C(C)CC1(N)c1ccc(=O)[nH]c1C2 (configuration not stated)	-2.6% (inactive)	–
O=C(N/N=C/c1ccc([N+](=O)[O-])o1)c1cc([N+](=O)[O-])cc([N+](=O)[O-])c1O	-7.27% (inactive)	–
CS(=O)(=O)N1CCC2(CCN(c3ccncc3)CC2)CC1	-6.52% (inactive)	–
O=C(c1ccco1)N1CCC2(CC1)CN(c1ncccn1)C2	6.02% (inactive)	–
COC(=O)[C@@H]1CC2=CC(=O)CC[C@]2(C)[C@@]23O[C@@H]2C[C@@]2(C)[C@@H](CC[C@@]24CCC(=O)O4)[C@H]13	-7.61% (inactive)	–
COc1ccc(-n2c(-c3ccc(OC)c(OC)c3)n[nH]c2=S)cc1	–	3.98 µM (active)
CCc1cc(-c2n[nH]c(=S)n2CC(C)C)cs1	–	3.16 µM (active)
CO[C@]12CC[C@@]3(C[C@@H]1[C@](C)(O)C(C)(C)C)[C@@H]1Cc4ccc(O)c5c4[C@@]3(CCN1CC1CC1)[C@H]2O5	3.11% [at 157 µM] (inactive)	–
COc1ccc(-n2c(=O)c(-c3cn(C)c4ccccc34)nc3cnc(OC)nc32)cc1	6.7% (inactive)	–
O=C(O)CCC(=O)O	-2.93% (inactive)	–

SMILES	activity, negative = inhibition	Potency
FCOC(C(F)(F)F)C(F)(F)F	5.69% (inactive)	–
CCOC(=O)C1CCCN(S(=O)(=O)c2cc(-c3cc(C)no3)ccc2OC)C1 (configuration not stated)	2.51% (inactive)	–
CCc1cc(-c2nnc(SCC(=O)NC3CC3)n2C)cs1	-5.99% (inactive)	–
CN1CCCC(=C(c2cccs2)c2cccs2)C1	-0.775% (inactive)	–
CC(=O)N1CCC2(CC1)CCN(c1ccncc1)CC2	-7.23% (inactive)	–
COc1ccc(OC)c([C@H](O)CNC(=O)CN)c1	4.52% [at 33.2 µM] (inactive)	–
Cc1ccc(Cc2c(-c3ccco3)nc3ccc(Cl)cn23)cc1	–	22.4 µM (active)
O=C(c1ccncc1)N1CCC2(CCCN(C(c3ccccc3)c3ccccc3)C2)CC1	0% (inactive)	–
C=C1C(=CC=C2CCC[C@@]3(C)[C@@H]2CC[C@H]3[C@H](C)CCCC(C)C)C[C@@H](O)C[C@@H]1O	-17.6% (inactive)	–
NC(=O)C(=O)N/N=C/c1ccc([N+](=O)[O-])o1	0.18% (inactive)	–
COc1ccc(CNc2nc(-c3ccc(Cl)cc3)cc(C(F)(F)F)n2)cc1	2.22% (inactive)	–
c1csc(CN2CC3(CCNCC3)C2)n1	2.23% (inactive)	–
COC(=O)N1CCC2(CCCN(c3ccncc3)C2)CC1	-0.191% (inactive)	–
O=S(O)CNc1ccc(S(=O)(=O)c2ccc(NCS(=O)O)cc2)cc1	9.07% (inactive)	–
CC(C)=CCN1CC[C@@]2(C)c3cc(O)ccc3C[C@H]1[C@@H]2C	-3.79% [at 157 µM] (inactive)	–
CCC(C)C1OC2(C=CC1C)CC1CC(C/C=C(/C)C(OC3CC(OC)C(OC4CC(OC)C(NC(C)=O)C(C)O4)C(C)O3)C(C)/C=C\C=C3\COC4C(O)C(C)=CC(C(=O)O1)C34O)O2 (configuration not stated)	-0.993% (inactive)	–
O=P1(N(CCCl)CCCl)NC(OO)CCO1 (configuration not stated)	2.01% (inactive)	–
COc1cccc(Nc2ncc3ncc(=O)n(C4CC4)c3n2)c1	-1.66% (inactive)	–
O=c1c(CCc2ccccc2)nc2cncnc2n1C1CC1	-7.75% (inactive)	–
Clc1ccc(-c2nc3sccn3c2C=NOCc2ccc(Cl)c(Cl)c2)cc1	2.15% (inactive)	–
CC(=O)N1CCC2(CCCN(Cc3ccc(C#N)cc3)C2)CC1	4.17% (inactive)	–

SMILES	activity, negative = inhibition	Potency
Cc1cc2nc(-c3ccco3)c(Cc3cccc(F)c3)n2c(C)c1Br	-15.1% (inactive)	–
CN1CC(O)c2cc(N=NC(N)=O)c(O)cc21 (configuration not stated)	-5.31% (inactive)	–
O=C(c1cc(C(F)(F)F)cc(C(F)(F)F)c1)N1CCC2(CC1)CN(c1ccncc1)C2	0.607% (inactive)	–
CC(C)(O/N=C(\C(=O)N[C@@H]1C(=O)N2C(C(=O)[O-])=C(C[n+]3ccccc3)CS[C@@H]12)c1csc(N)n1)C(=O)O	-4.78% [at 33.2 µM] (inactive)	–
CCOc1ccc(N2C(=O)Nc3ccccc3C2(O)C(=O)NCc2ccco2)cc1 (configuration not stated)	-6.44% (inactive)	–
Oc1ccc(Cl)c2c1CCC2	-1.73% (inactive)	–
CCOC(=O)c1ccc(NC2=CC(c3ccc(OCC)cc3)N(c3ccc(C(=O)OCC)cc3)C2=O)cc1 (configuration not stated)	1.45% (inactive)	–
O=C(c1ccco1)N1CCC2(CC1)CCN(c1ncccn1)CC2	5.21% (inactive)	–
COc1ccc(-c2nc3cnc(Oc4ccccc4)nc3n(Cc3cccs3)c2=O)cc1	1.2% (inactive)	–
CNC(=O)NC(=O)CSc1nnc(-c2ccc(F)cc2)n1CC1CCCO1 (configuration not stated)	0.187% (inactive)	–
CC(=O)N1CCC2(CCCN(c3ncccn3)C2)CC1	4.38% (inactive)	–
c1ccc(N2CC[C@@]3(CCCNC3)C2)nc1	-8.65% (inactive)	–
COc1ccc(S(=O)(=O)NCC(c2ccc(N(C)C)cc2)N2CCCC2)cc1 (configuration not stated)	-3.6% (inactive)	–
COc1cc(OC)c(-n2cc(-c3ccc(Cl)cc3)[nH]c2=O)cc1Cl	1.38% (inactive)	–
COc1ccnc(C[S@@](=O)[C@@H]2Nc3ccc(OC(F)F)cc3N2)c1OC	-17.7% (inactive)	–
CC(C)NC(=O)N1CCC2(CC1)CCN(C(=O)c1cccn1C)CC2	1.85% (inactive)	–
O=C(O)CCCCC(=O)O	-3.81% (inactive)	–
CC(=O)OC1C([N+]2(C)CCCCC2)C[C@H]2C3CC[C@H]4C[C@H](OC(C)=O)C([N+]5(C)CCCCC5)CC4(C)C3CCC12C (some centres not stated)	2.62% (inactive)	–
CNC(C)[C@@H](O)c1ccccc1 (some centres not stated)	2.95% (inactive)	–
CCC1(c2ccccc2)C(=O)NC(=O)N(C)C1=O (configuration not stated)	5.1% (inactive)	–

From PubChem BioAssay AID624173 (National Center for Advancing Translational Sciences (NCATS), 2012)
